Residue numbers refer to the chain shown, from its start. Whole data set: some 24,000 sequences, median “enrichment r” near 0.99, cut for the highest 2% near 3.7. Only a selection was taken, and the highest values are over-represented in it overall.
T1: UNK ZnF1-3 (human, UniProt Q9C0B0 31-174)
T1 sequence: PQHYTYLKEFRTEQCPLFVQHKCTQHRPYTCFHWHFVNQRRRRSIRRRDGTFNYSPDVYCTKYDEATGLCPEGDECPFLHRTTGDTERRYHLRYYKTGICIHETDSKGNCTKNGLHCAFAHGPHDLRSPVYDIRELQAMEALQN

B1: 117884203_117884323_1758_3pUTR_ENSG00000047932_ENST00000052569|human|control|control (ssRNA)
RNA: GGGAGUUCUACAGUCCGACGAUCAAAUUGCUUUACAUGCAAUAGCUAAUUAUGGUCUACCACAGAAAACAGGGUGUUUUAUGCAUUGAGAAUUGUUCACAUGAAGCCCUGAGGUACCCGCCUUUCAUUUAGGCAACAAACAGCCAACAGAGGAUUGAGCAUCA
B2: 48376308_48376428_337_CDS_ENSMUSG00000031558_ENSMUST00000170109|mouse|control|control (ssRNA)
RNA: GGGAGUUCUACAGUCCGACGAUCGGGCACACUGCGCAGUGCCAGCCCAUGACAGUCCACCGUGCUGCCUGAACAGGAGCACUGGGCCGGGCACGCCUGCGGCGCCACCUUGUUCAAGAUCGACAACACUAACCCCAGCGAUAGCAACAGAGGAUUGAGCAUCA
B3: chr16:57153313:57153314:+_ENSMUSG00000022752_ENSMUST00000166897|mus_mus|FALSE|FALSE (ssRNA)
RNA: GGGAGUUCUACAGUCCGACGAUCCAAAAAAAAUUAAAAAGGAUUAAUUGAAUACAAAAGAAGUAUAUUUUACAGCACUUACUAUGUUAAAAACUAACAUACUAUAAAAUACUCACAUAUUAUACAAACAGCUAUAAAAAAACACAACAGAGGAUUGAGCAUCA
B4: 57609423_57609543_1342_3pUTR_ENSG00000101166_ENST00000355937|human|control|control (ssRNA)
RNA: GGGAGUUCUACAGUCCGACGAUCACUAAGUUACAAAACUUGGGCAAAUCAAUACAGUACUCUUUUAUAAUGAAACCAUACUUUUGUUGGAGUCAUGUUACUUUAGUGAUAAUUUUCACUCCAAAAAUAUUUAAGUACCAAAUCCAACAGAGGAUUGAGCAUCA
B5: chr1:60041781:60041782:+_ENSMUSG00000041040_ENSMUST00000036540|mus_hu|FALSE|FALSE (ssRNA)
RNA: GGGAGUUCUACAGUCCGACGAUCAAGUUUACAAUAGUAAAGUAAAUGCAGUAGUGGCAAAUUUUCUUUUAUUUUCCUUCACAAAAGAAAAUCUUUAUAACCCAGUCCUAGUCUUGGACAUAGUGAAAGCUAUAAAUUCUGACUCAACAGAGGAUUGAGCAUCA
B6: chr8:13147844:13147845:+_ENSMUSG00000031446_ENSMUST00000016680|mus_mus|FALSE|FALSE (ssRNA)
RNA: GGGAGUUCUACAGUCCGACGAUCAAUAUUAACAAUUUGUAGACACAAUGAACUUAAAAAUAAGAAGUAGAAAUAGAAAUCUAUUUGGUCUUUCAGAGACCACAUCAUAGAACUCAUAAAUGAAAAUGUACAAAUAUAGAAAUGCAACAGAGGAUUGAGCAUCA
B7: chr4:154931852:154931853:+_ENSMUSG00000029064_ENSMUST00000030940|mus_mus|FALSE|FALSE (ssRNA)
RNA: GGGAGUUCUACAGUCCGACGAUCUUUUAUUGUAGUAUUUCCUUUUAAAAUUGGACCAACCCAAAACAAAAUGAAACCAAAAAAACAAAAACAAAACAAAAUAACAAAAUAAACCAAAAACAAUGGCCCCAGAAAAAAUGCACACAACAGAGGAUUGAGCAUCA
B8: chr7:126859785:126859786:-_ENSMUSG00000030942_ENSMUST00000033236|mus_hu|FALSE|FALSE (ssRNA)
RNA: GGGAGUUCUACAGUCCGACGAUCUAUAUUACACACAAAUGUUAAAAAAAAAAAAAAAAAACAGACAUAAACAAGAAAAUCACAAAAGUACAAAAACUUCACUAAACAAUUCACUUCUAACCUACAUGAUCCACAUUUUUGCAACAACAGAGGAUUGAGCAUCA
B9: chr5:92873050:92873051:-_ENSMUSG00000029426_ENSMUST00000031377|mus_hu|motif|central (ssRNA)
RNA: GGGAGUUCUACAGUCCGACGAUCCAGCACCCAACAACAACAAAAUUACUAUACAAGGGUUUAUUAAAUACUUGCGGGACACAUAAAAGAACAAUUUCAGAGCCCACAUGAUUUUAUAAAGCUUAAUGGCCAGCCAUGUCAGCCCAACAGAGGAUUGAGCAUCA
B10: chr5:40767622:40767623:-_ENSG00000132356_ENST00000397128|hu_mus|hu_hu_hu_mus_False|38_48 (ssRNA)
RNA: GGGAGUUCUACAGUCCGACGAUCAUCUUUUAUUGCGGCCCUCUUCAUGGGAUCCACCUGCAGCAUAUGUUUCAAAAGGCUGAUUACAGAAGGAUUUAAAUAUUGAGGGGUAUAAAAGAUCCCAUCACAUAUCUUCUUAAAAAGCAACAGAGGAUUGAGCAUCA
B11: chr16:57153313:57153314:+_ENSMUSG00000022752_ENSMUST00000166897|mus_mus|motif|central (ssRNA)
RNA: B3 RNA with U82G, A83G
B12: chr14:102516957:102516958:+_ENSG00000197102_ENST00000360184|hu_hu|FALSE|FALSE (ssRNA)
RNA: GGGAGUUCUACAGUCCGACGAUCAGCUCAGACCUUCCAAAUAUUUUAAAAAUGAAUAAAUGUUAAAUACCAACUUUCACUAUUACAGAAAGGGGCAGCUAGAAAAGUUUACUCUGUGCACAAGACUGCGACACCCCGCUCGUACAACAGAGGAUUGAGCAUCA
B13: chr5:92873050:92873051:-_ENSMUSG00000029426_ENSMUST00000031377|mus_hu|FALSE|FALSE (ssRNA)
RNA: B9 RNA with G75U, G76A
B14: chr15:63448706:63448707:-_ENSG00000185088_ENST00000411926|hu_hu|FALSE|FALSE (ssRNA)
RNA: GGGAGUUCUACAGUCCGACGAUCUGAUCUUGUAGCAACCUGGACAUUUUACAUCCAUAAAGUAAGAAUUUGGACUUUGUACUAGGCGUUUCUUUUUAUGUUUUUUCUUUUCCUCUUCCAAGGACGGAUGUAGUAAAUCUCUAGCAACAGAGGAUUGAGCAUCA
B15: chr15:51674161:51674162:-_ENSMUSG00000022312_ENSMUST00000022925|mus_mus|motif|central (ssRNA)
RNA: GGGAGUUCUACAGUCCGACGAUCCUGAACAACCUCAGUGCCUUGUCCUUCUUCUUGAUAAUGUUUGAUUAUCUUUAAUACGGCCAGGCCGUCGAUCUGCACCUGCUUCACGGCCGAAUCUCCGGAGCCGCCUUUGCCUUUGCCCAACAGAGGAUUGAGCAUCA

Target: T1, UNK ZnF1-3
Assay: nsRBNS (natural sequence RNA bind-n-seq); RBNS binding buffer (assumed for nsRBNS): 25 mM Tris pH 7.5, 150 mM KCl, 3 mM MgCl2, 0.01% Triton X-100, 500 ug/ml BSA, 20 U/ml SUPERase-In, 4 C; UNK is unkempt and MSI1 is Musashi-1; names of the RNAs are library labels; protein concentration not given here; high values mean tight binding

Compared with B1, B2 is lower in binding signal: 1.15 enrichment R for the first, 0.634 enrichment R for the second.

Going from B3 to B4, the binding signal falls from 11.1 enrichment R to 0.487 enrichment R.

First: B5
Second: B6
The binding signal of the first is lower: 0.593 enrichment R for the first, 3.41 enrichment R for the second.

Going from B7 to B8, the binding signal rises from 3.7 enrichment R to 10.5 enrichment R.

Compared with B9, B10 is lower in binding signal: 4.28 enrichment R for the first, 1.64 enrichment R for the second.

Compared with B11, B12 is lower in binding signal: 3.65 enrichment R for the first, 3.32 enrichment R for the second.

Compared with B13, B14 is lower in binding signal: 3.35 enrichment R for the first, 0.655 enrichment R for the second.

For B15, the binding signal was 0.51 enrichment R.
